CYP2C9 activ = human CYP2C9 activators, primary screen, biochemical, luminescence. 96,000 compounds, 1.4% hits. Cytochrome P450 2C9 (Homo sapiens), P11712. AID 1024, 2008. recombinant CYP2C9, luciferin-H conversion; active compounds read high; factor 1 = untreated enzyme, 0 = blocked. activation factor at 5 µM;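 active means activation factor of 2 or more for CYP2C9 at a 5 µM dose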;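 further: 0 = sulfaphenazole-blocked wells and 1 = vehicle-only wells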
CYP2C19 act = human CYP2C19 activators, primary screen, biochemical, luminescence | 96,000 tested, under 10 active | activation factor at 5 µM | recombinant CYP2C19, luciferin-H EGE luminescence; active compounds read high; 0 = fully inhibited enzyme, 1 = untreated enzyme;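 active means activation factor of at least 2 at 5 µM in the primary screen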;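 further: 0 = wells with 2.5 mM tranylcypromine and 1 = vehicle-only wells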
CYP2C9 inh = blockers of cytochrome P450 2C9 activity – biochemical, luminescence, ADME assay, primary screen | inhibition, % at 5 µM | 96,000 compounds, 20% hits | AID 777, 2007 | CYP2C9 Supersomes, luciferin-H conversion | P11712;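 active means blocking of liver enzyme CYP2C9 beyond about 50% at 5 µM, limit read from the data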
CYP2C19 inh = blockers of cytochrome P450 2C19 activity – biochemical, luminescence, ADME assay, primary screen. P33261. CYP2C19 Supersomes, luciferin-H EGE luminescence, 30 min. inhibition, % at 5 µM. 96,000 compounds, 21% hits. AID 778, 2007;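 active means CYP2C19 inhibition above a set limit at 5 µM in the primary screen, cut at about 50% in these data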;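 further: plate controls were negative control wells for no effect and 2.5 mM tranylcypromine positive control for full effect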
Pyk2 oligo antag = antagonists of Pyk2 self-association, primary screen, Q293 cells, FERM NanoBiT luminescence, HTS; active compounds read low; AID 1347419, 2020; 99,000 compounds, 0.83% hits; z-score (the deposit names both 25 µM and 10 µM);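 active means Z-score of -3 or lower, scaled per plate to the spread of control and sample wells; inactive means z-score above -3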;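 further: negative z-score means lost luminescence so less FERM oligomerization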
Target sequence (Q14289 whole entry, looked up): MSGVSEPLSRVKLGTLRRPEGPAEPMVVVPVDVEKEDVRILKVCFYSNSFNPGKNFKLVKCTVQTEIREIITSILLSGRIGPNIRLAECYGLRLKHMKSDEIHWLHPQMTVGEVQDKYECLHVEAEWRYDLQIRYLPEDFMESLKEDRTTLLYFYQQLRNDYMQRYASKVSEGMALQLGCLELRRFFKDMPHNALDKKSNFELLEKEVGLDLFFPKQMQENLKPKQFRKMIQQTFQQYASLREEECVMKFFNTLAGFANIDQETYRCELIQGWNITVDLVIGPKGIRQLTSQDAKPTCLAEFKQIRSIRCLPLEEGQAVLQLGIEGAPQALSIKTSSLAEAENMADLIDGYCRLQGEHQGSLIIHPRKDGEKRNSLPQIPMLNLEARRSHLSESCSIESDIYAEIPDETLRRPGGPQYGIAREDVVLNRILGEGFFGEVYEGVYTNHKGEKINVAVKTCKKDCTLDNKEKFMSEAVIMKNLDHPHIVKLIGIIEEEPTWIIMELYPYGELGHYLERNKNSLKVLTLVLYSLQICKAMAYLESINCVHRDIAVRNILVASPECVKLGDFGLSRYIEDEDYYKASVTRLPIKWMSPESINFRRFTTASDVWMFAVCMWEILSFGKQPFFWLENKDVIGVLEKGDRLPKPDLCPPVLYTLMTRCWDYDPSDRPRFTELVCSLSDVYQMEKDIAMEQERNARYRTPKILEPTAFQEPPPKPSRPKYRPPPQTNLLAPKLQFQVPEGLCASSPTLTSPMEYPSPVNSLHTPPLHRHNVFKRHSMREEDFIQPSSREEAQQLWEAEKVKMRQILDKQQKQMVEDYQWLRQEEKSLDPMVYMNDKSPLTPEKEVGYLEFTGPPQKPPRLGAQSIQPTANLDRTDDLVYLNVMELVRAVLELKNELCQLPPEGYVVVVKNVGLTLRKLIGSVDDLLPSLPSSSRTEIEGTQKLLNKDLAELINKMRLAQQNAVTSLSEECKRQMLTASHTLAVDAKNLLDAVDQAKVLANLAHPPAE
Starred values were filed as active, the others as inactive; · = no result shown. Only some compounds are listed: those with a hit (about 28% of all), similar ones and a draw of the others.

SMILES | CYP2C9 activ | CYP2C19 act | CYP2C9 inh | CYP2C19 inh | Pyk2 oligo antag
COC(=O)c1ccc(/C=N/NC(=O)c2cccc(F)c2)cc1 | 0.9 | 0.9 | 7 | 14 | -0.1
COc1ccc(C(=O)NC2CCSC2=O)cc1 (stereo not drawn) | · | · | · | · | -0.46
O=S(=O)(Nc1ccc2c(c1)OCCO2)c1cnc[nH]1 | 0.2 | 0.9 | 78* | 12 | -0.51
CC(C)CO/C(=N/S(=O)(=O)c1ccccc1)c1ccccc1 | 0.2 | 0.2 | 78* | 76* | -0.5
CCOc1ccc(CCNC(=O)COC(=O)c2nc3nc(C)cc(C)n3n2)cc1OCC | · | · | · | · | -0.45
c1ccc2c(c1)C(=Nn1cnnc1)c1ccccc1-2 | 0.8 | 0.6 | 23 | 44 | 0.44
CCCC/C(C)=N/NC(=O)C(=O)NCCc1ccccc1 | 0.8 | 1 | 15 | 2 | -0.38
COC(=O)C(O)(NC(=O)NC(C)=O)C(F)(F)F (stereo not drawn) | 1 | 1 | 0 | 1 | -0.43
CCOC(=O)C(C)(C)C(=O)C(C)(C)C(O)c1ccccn1 (stereo not drawn) | 1 | 0.5 | -1 | 51* | 2
COCc1nnc(NC(=O)c2ccc(S(=O)(=O)N(C)c3ccccc3)cc2)o1 | 0.2 | 0.9 | 77* | 5 | ·
CCCn1c(SCC(=O)N2c3ccccc3CCc3ccccc32)nc2c1c(=O)n(C)c(=O)n2C | 1 | 0.8 | 0 | 20 | 1.1
O=C(Oc1c(Cl)cc(Cl)c2cccnc12)N1CCOCC1 | 1.1 | 1 | -11 | -1 | 1.2
Cc1sc2nc(SCC(=O)N(C)Cc3ccccc3)n(-c3ccccc3)c(=O)c2c1C | 0.9 | 1 | 15 | 2 | -1.8
c1ccc(SCc2nc(-c3cccnc3)no2)cc1 | 0.4 | 0.1 | 59* | 93* | 0
N=c1ccn(Cc2ccc(Cl)cc2Cl)cc1 | 0.9 | 1 | 11 | 0 | 0.37
Cc1cccc2cc(-c3ccccc3)c(-c3ccccc3)c[n+]12 | · | · | · | · | 1
Cc1ccccc1NC(=O)Cc1nc(CSc2nnc(C3CCCCC3)n2N)cs1 | 0.2 | 0.5 | 84* | 55* | 0.86
O=C(CCSc1ccccc1)N1CCOCC1 | 1.1 | 0.6 | -13 | 37 | 0.45
O=C(c1ccccc1/S(=N/S(=O)(=O)c1ccccc1)N1CCOCC1)N1CCOCC1 (stereo not drawn) | 1.1 | 1.1 | -12 | -5 | 1.8
O=C(Cc1c(C(=O)O)[nH]c2ccccc12)NCCN1CCN(c2cccc(Cl)c2)CC1 | 0.9 | 1 | 13 | -2 | 0.94
COc1cc(C2CC(=O)c3cnc(N)nc3C2)cc(OC)c1OC (stereo not drawn) | 1 | 0.9 | -2 | 7 | 0.71
Cc1ccc(N2CCN(S(=O)(=O)c3ccc(F)c(C)c3)CC2)c(C)c1 | 0.1 | 0.2 | 91* | 84* | -3.2*
CCCS(=O)(=O)N1CCC(C(=O)NCCCOCC)CC1 | 0.9 | 1 | 8 | 1 | 1.2
CC1CCCC(C)N1C(=O)CSc1nnnn1-c1cccc2c1CCCC2 (stereo not drawn) | 1.3 | 0.7 | -34 | 26 | -0.54
Cc1ccc(S(=O)(=O)c2c(N)n(/N=C/c3ccco3)c3nc4ccccc4nc23)cc1 | 0.2 | 0.3 | 84* | 68* | -1.7
SMILES | CYP2C9 activ | CYP2C19 act | CYP2C9 inh | CYP2C19 inh | Pyk2 oligo antag
C/C(=N\Nc1ccc([N+](=O)[O-])cc1[N+](=O)[O-])C(C)(C)C(C(=O)O)C(=O)O | · | · | · | · | 0.18
Cc1ccc(/C=N/N2C(=O)C3C(C2=O)C2C=CC3C23CC3)o1 (stereo not drawn) | 1 | 0.8 | 3 | 19 | -0.29
CCn1c2ccccc2c2cc(C3C(C#N)=C(N)Oc4n[nH]c(COC)c43)ccc21 (stereo not drawn) | 0.4 | 0.6 | 59* | 35 | -0.2
Clc1ccc(CSc2snnc2-c2ccccc2)c(Cl)c1 | 0.9 | 0.8 | 14 | 21 | -0.34
CCc1cc(/C(Cc2cscn2)=N\O)c(O)cc1O | 0.6 | 0.7 | 39 | 31 | -0.57
CCCCSC1=C(C#N)C(c2ccccc2C)C(C(=O)OCC)C(=O)N1 (stereo not drawn) | 0.3 | 0.4 | 66* | 61* | -2
Cc1cc(C)nc(N2CCC(CNC(=O)CCc3ccccc3)CC2)n1 | 0.8 | 0.8 | 22 | 19 | 1.1
CCOC(=O)c1c(C=O)c(C)n(Cc2ccc(Cl)cc2)c1C | 0.2 | 0.7 | 84* | 28 | -3.2*
Cc1ccc(CN(Cc2cccnc2)C(=O)CN2C(=O)COc3ccccc32)o1 | 0.3 | 0 | 67* | 95* | -0.39
CCCNC(=O)COC(=O)c1[nH]c(C)c(C(=O)OCC)c1C | 0.4 | 0.6 | 64* | 44 | 0.11
Cc1cc(C2C(C#N)=C(N)SC(N)=C2C#N)c(C)s1 | 1 | 0.1 | 2 | 92* | 0.33
Cc1c(NC(=O)c2ccccc2NS(=O)(=O)c2ccc(F)cc2)c(=O)n(-c2ccccc2)n1C | 0.5 | 0.8 | 52* | 25 | 0.45
COc1ccccc1N1C(=O)CCC1(C#N)c1ccccc1 (stereo not drawn) | 1 | 1 | 4 | 3 | -0.66
CCCNC(=O)C(=O)c1cccn1-c1ccsc1C(=O)OC | 0.9 | 0.7 | 8 | 27 | -0.32
COc1ccccc1-n1c(C)nc(=O)c(-c2ccccc2)c1C | 0.9 | 0.2 | 7 | 78* | 1.1
Cc1ccc(-n2c(SCC(N)=O)nnc2-c2ccc(S(=O)(=O)N3CCCCC3)cc2)c(C)c1 | 0.2 | 0.9 | 82* | 8 | 1.4
O=C(Nc1ccc(N2CCN(C(=O)c3ccccc3)CC2)c(Cl)c1)c1ccco1 | 0.4 | 0.6 | 62* | 41 | -1
COCC(=O)N(C)c1nnc(-c2cnc(C)cn2)s1 | 0.9 | 1 | 7 | 1 | 0.87
COc1ccc2c(c1)c(=O)oc1cc3occ(C(C)(C)C)c3cc12 | 1 | 0.9 | 5 | 10 | 1.1
O=C(/C=C/c1ccccc1Cl)c1cccnc1 | 0.9 | 0.5 | 13 | 54* | -0.91
CC(NC(=O)Nc1ccc(F)cc1F)c1ccncc1 (stereo not drawn) | 0.6 | 0.2 | 43 | 80* | 1.1
Cc1ccc(C)c(NS(=O)(=O)c2cc(C(=O)Nc3ccccc3-c3ccccc3)ccc2C)c1 | 0.2 | 0.5 | 80* | 54* | -2.3
CC1(C)Cc2noc(N)c2C(C)(C)N1OC(=O)c1scc2c1OCCO2 | 0.7 | 0.5 | 29 | 51* | 0.15
COc1cc2c(cc1OC)C(C(=O)NCC1COc3ccccc3O1)C(c1cccnc1)N(C)C2=O (stereo not drawn) | 1 | 0.8 | -3 | 17 | ·
COCCn1c(SCC(=O)Nc2ccc(S(N)(=O)=O)cc2)nc2ccccc21 | 0.3 | 1.2 | 68* | -22 | 2.5
SMILES | CYP2C9 activ | CYP2C19 act | CYP2C9 inh | CYP2C19 inh | Pyk2 oligo antag
O=C(Nc1nc2ccccc2[nH]1)c1ccccc1F | 0.2 | 0 | 81* | 95* | -0.68
CCN(CC)CCCN1C(=O)c2oc3ccccc3c(=O)c2C1c1cc(OC)ccc1OC (stereo not drawn) | 1.1 | 1.1 | -8 | -13 | 0.38
O=C(c1cccnc1)N1CCN(Cc2ccc3c(c2)OCO3)CC1 | 1.1 | 0.6 | -12 | 40 | 2.3
O=C1NC2(CCCCC2)C(=O)N1c1ccccc1 | 0.9 | 0.8 | 10 | 22 | -0.08
Cc1ccc(C)c(Cn2c(C(C)O)nc3ccccc32)c1 (stereo not drawn) | 1 | 0.7 | 1 | 32 | 0.01
CCOc1ccc(C2CC(=O)NC3=C2C(=O)CCC3)cc1 (stereo not drawn) | 1 | 1.1 | -5 | -6 | 0.37

Assay outcomes deposited in PubChem BioAssay by Sanford-Burnham Center for Chemical Genomics.
